Compound activity (PubChem)
Compounds with a hit are over-represented: about 7.4% of the library has one in this group of screens.
NPC1 promoter act = qHTS Assay for NPC1 Promoter Activators | Huh7 NPC1 promoter luciferase reporter, 24 h | Potency, µM (titrated, usually from 9.22 µM), actives largely listed as activators | 2.4% of 320,000 active | AID 485313, 2010; note: nearly all actives have a fitted effect of over 60% in size
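Luciferase expression driven by the NPC1 promoter was measured in stably transfected Huh7 cells after a 24 h compound incubation, using a luciferase reagent and a luminescence read.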
FLuc counter = qHTS profiling assay for firefly luciferase inhibitor/activator using purifed enzyme and Km concentrations of substrates (counterscreen for miR-21 project). Potency, µM (titrated, usually from 57.5 µM), hits mostly inhibitors. Luciferin 4-monooxygenase (Photinus pyralis), P08659. 6.9% of 360,000 active. purified FLuc, Km substrates, luminescence inhibition; note: nearly all actives have a fitted effect of over 55% in size
Target sequence (P08659 whole entry, looked up): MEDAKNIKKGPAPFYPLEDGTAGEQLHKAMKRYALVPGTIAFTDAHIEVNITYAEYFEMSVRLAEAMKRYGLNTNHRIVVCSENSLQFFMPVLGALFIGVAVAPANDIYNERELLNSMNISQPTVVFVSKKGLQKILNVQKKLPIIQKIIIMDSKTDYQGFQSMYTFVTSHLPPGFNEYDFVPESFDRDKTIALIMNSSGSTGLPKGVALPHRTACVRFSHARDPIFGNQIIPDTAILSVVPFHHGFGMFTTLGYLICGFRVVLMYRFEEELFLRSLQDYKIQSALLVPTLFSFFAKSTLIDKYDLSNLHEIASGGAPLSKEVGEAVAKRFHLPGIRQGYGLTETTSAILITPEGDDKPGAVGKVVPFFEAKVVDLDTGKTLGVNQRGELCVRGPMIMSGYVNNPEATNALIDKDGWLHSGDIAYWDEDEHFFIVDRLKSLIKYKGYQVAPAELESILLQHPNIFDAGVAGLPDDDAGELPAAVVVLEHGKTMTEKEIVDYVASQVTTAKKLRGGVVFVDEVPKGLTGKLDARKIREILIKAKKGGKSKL
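Purified P. pyralis luciferase, 10 nM final, with Km-level 10 uM D-luciferin and 10 uM ATP in 50 mM Tris acetate pH 7.5, 10 mM Mg acetate, 0.01% Tween-20, 0.05% BSA; 6-point qHTS titration about 60 µM downward; luminescence read.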
SMN2 splice up = qHTS Assay for Enhancers of SMN2 Splice Variant Expression; HEK293 SMN2-luciferase splicing reporter, luminescence, 30-36 h; Potency, µM (series often up to 46.1 µM), usual class: activators; AID 1458, 2008; 2.8% of 210,000 active; note: nearly all actives have a fitted effect of over 55% in size
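HEK293 cells carry an SMN2 minigene-luciferase reporter in which exon 7 inclusion puts luciferase in frame. Cells were seeded at 2000 cells/well, attached for 10-12 hours, then exposed to compounds for 30-36 hours at 37C before ONE-Glo luminescence.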
ELG1 genotox = qHTS screen for small molecules that induce genotoxicity in human embryonic kidney (HEK293T) cells expressing luciferase-tagged ELG1; HEK293T ELG1-luciferase reporter, luminescence, 16 h; Potency, µM (doses to about 46 µM), usual class: activators; 1.3% of 330,000 active; note: nearly all actives have a fitted effect of over 60% in size
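HEK293T cells expressing luciferase-tagged ELG1 were exposed to compound or DMSO vehicle for 16 hr at 37 °C and 5% CO2. Luciferase activity was then measured with ONE-Glo after 30 min at room temperature.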
Rab9 prom act = qHTS Assay for Rab9 Promoter Activators; Huh7 Rab9 promoter-luciferase reporter, luminescence, 24 h; Potency, µM (doses to about 9.22 µM), actives largely listed as activators; 2.8% of 320,000 active; AID 485297, 2010; note: nearly all actives have a fitted effect of over 60% in size
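Quantitative HTS format; Huh7 Rab9-luciferase reporter cells (1500/well) receive compound 2 h post-plating, incubate 24 h at 37 °C, then get luciferase reagent for 10 min before luminescence reading.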
Each line names hits and unclear results; the compound was inactive in the other large screens. Calls come from the whole dose curve; as a rule, active = well fitted curve in the direction sought with a large enough effect; inconclusive = small, poorly fitted or top-dose-only effect, or another doubt; inactive = no such curve, though single readings can be large; an effect the other way counts as inactive or inconclusive.

Cc1cccnc1NC(N)=S	none
N/C(=N\OC(=O)c1ccc2ccccc2c1)c1ccncc1	NPC1 promoter act 1.3µM, FLuc counter 1.9µM, ELG1 genotox 4.6µM, Rab9 prom act 1.4µM (no result: SMN2 splice up)
O=C(O)COc1ccccc1/C=N/NC(=O)c1cc(-c2ccc(Cl)cc2)nc2ccccc12	FLuc counter 0.95µM (no result: SMN2 splice up)
COc1ccc(CN2C(=O)c3ccccc3C(/C=N\OCc3ccc(F)cc3)C2=O)cc1 (stereo not drawn)	FLuc counter 21µM
O=C(/C=C/Nc1ccc(F)cc1)c1ccc(Br)cc1	NPC1 promoter act 2µM, FLuc counter 2.13µM, SMN2 splice up 12.6µM, ELG1 genotox inconclusive, Rab9 prom act 1.41µM
Cc1ccc(NC(=O)C(=O)NNC(=O)c2cccs2)cc1	FLuc counter inconclusive
CCC(C(=O)Nc1ccccc1C(=O)OC)n1nc(C)c2c(C)n(-c3ccc(C)cc3)nc2c1=O (stereo not drawn)	none (no result: NPC1 promoter act, SMN2 splice up, ELG1 genotox, Rab9 prom act)
Cc1ccc(NC(=O)OCc2cc(-c3ccccc3)on2)cc1	FLuc counter inconclusive
Cc1ccc(NC(=O)c2nnn(-c3cccc(C(F)(F)F)c3)c2N)cc1	none
CC(C)(C)CC(=O)Nc1cccc(-c2cn3cccnc3n2)c1	NPC1 promoter act inconclusive, FLuc counter 11µM, SMN2 splice up 11µM, ELG1 genotox inconclusive, Rab9 prom act 2.5µM
Fc1ccc(/C=C/c2nnc(-c3cccs3)o2)cc1	NPC1 promoter act 2.2µM, FLuc counter 2.7µM, SMN2 splice up 13µM, ELG1 genotox 10µM, Rab9 prom act 1.1µM
Cc1ccccc1N/N=C/c1c(C)nc2ccccn12	FLuc counter 12µM (no result: SMN2 splice up)
Cc1[nH]n(-c2ccccc2)c(=O)c1N=Nc1cccc(Cl)c1	NPC1 promoter act inconclusive, FLuc counter 9.5µM (no result: SMN2 splice up)
Cc1ccc2nc(C)cc(N/N=C/c3cccc(O)c3)c2c1	none (no result: SMN2 splice up)
CC(=O)N1CCc2cc(Br)cc(S(=O)(=O)N3CCN(c4cccc(C)c4)C(C)C3)c21 (stereo not drawn)	none (no result: NPC1 promoter act, ELG1 genotox, Rab9 prom act)
O=C1CC(c2ccccc2C(F)(F)F)c2c(c3ccccc3[nH]c2=O)O1 (stereo not drawn)	none (no result: NPC1 promoter act, ELG1 genotox, Rab9 prom act)
COC(=O)N/N=C\c1ccccc1OC/C=C/c1ccccc1	NPC1 promoter act inconclusive, FLuc counter 17µM, ELG1 genotox inconclusive (no result: SMN2 splice up)
Cc1ccc2c(c1)N(CCC(=O)NCc1ccccc1Cl)C(=O)CO2	none (no result: NPC1 promoter act, ELG1 genotox, Rab9 prom act)
O=C(/C=C/c1ccccc1[N+](=O)[O-])Nc1cccc(S(=O)(=O)NC2=NCCCCC2)c1	none (no result: NPC1 promoter act, FLuc counter, SMN2 splice up, Rab9 prom act)
O=c1oc(-c2ccccc2F)nc2scc(-c3ccccc3)c12	FLuc counter 4.8µM, ELG1 genotox inconclusive, Rab9 prom act inconclusive (no result: SMN2 splice up)
O=c1[nH]c2ccc(NCc3ccc(-c4cccc(Cl)c4)o3)cc2[nH]1	none (no result: NPC1 promoter act, SMN2 splice up, ELG1 genotox, Rab9 prom act)
O=C(c1ccc2nc(Cc3cccc(Cl)c3)oc2c1)N1CCOCC1	NPC1 promoter act inconclusive, FLuc counter 16.9µM, ELG1 genotox inconclusive, Rab9 prom act inconclusive (no result: SMN2 splice up)
CC(C)C(=O)Nc1cccc(-c2cn3ccsc3n2)c1	FLuc counter 15µM, ELG1 genotox inconclusive
CCOCCCNC(=O)c1cccc(OC2CCN(S(C)(=O)=O)CC2)c1	NPC1 promoter act 3.5µM, FLuc counter 11µM, ELG1 genotox inconclusive, Rab9 prom act 2.8µM (no result: SMN2 splice up)
Cc1cc(N2CCOCC2)nc2ccc(NC(=O)CCC(=O)N3CCN(c4ccccc4)CC3)cc12	NPC1 promoter act inconclusive, FLuc counter 12µM (no result: SMN2 splice up)
C#CC(C)(CC)NC(=O)Cn1nnc(-c2ccc(OCc3ccccc3Cl)cc2)n1 (stereo not drawn)	none (no result: NPC1 promoter act, ELG1 genotox, Rab9 prom act)
CSc1nc2ccc(NC(=O)c3ccco3)cc2s1	NPC1 promoter act 2.8µM, FLuc counter 9.5µM, ELG1 genotox 8.2µM, Rab9 prom act 2.5µM (no result: SMN2 splice up)
O=C(Nc1ccccc1C(=O)O)c1ccc(NC(=O)c2ccc(Br)o2)cc1	FLuc counter inconclusive
CCOC(=O)c1cc(-c2ccccc2)sc1NC(=O)c1ccc(OC)cc1	FLuc counter inconclusive
COc1ccc(CN2C(=O)c3ccccc3C(/C=N/OCc3ccc(Cl)cc3)C2=O)cc1 (stereo not drawn)	FLuc counter 21µM
CN(C(=O)c1ccc2nc(N)sc2c1)c1ccccc1	none (no result: SMN2 splice up)
O=C1C2=C(Nc3ccccc3SC2c2ccc(C(F)(F)F)cc2)c2ccccc21 (stereo not drawn)	none (no result: NPC1 promoter act, ELG1 genotox, Rab9 prom act)
CCOC(=O)C1CCCN(C2CC(=O)N(c3ccc(N4C(=O)CC(N5CCCC(C(=O)OCC)C5)C4=O)cc3)C2=O)C1 (stereo not drawn)	none
Cc1ccc(Oc2ccc(Cl)cc2N)cc1	FLuc counter 21µM
COC(=O)c1ccc2nc(NC(=O)C(C)(C)C)sc2c1	NPC1 promoter act inconclusive, FLuc counter 0.43µM, ELG1 genotox inconclusive, Rab9 prom act 0.28µM
CC1(C)[C@@H]2CC[C@]1(C)[C@@H](OC(=O)/C=C\c1ccccc1)C2	none (no result: NPC1 promoter act, FLuc counter, ELG1 genotox, Rab9 prom act)
Cc1csc(NS(=O)(=O)c2ccc(Cl)cc2)n1	none (no result: SMN2 splice up)
O=S(=O)(Cc1cc(-c2ccccc2Cl)no1)c1ccccc1	NPC1 promoter act inconclusive, FLuc counter 17µM, SMN2 splice up inconclusive, ELG1 genotox inconclusive, Rab9 prom act 2.8µM
Oc1cccc(/C=N/Nc2cccc3cccnc23)c1	NPC1 promoter act inconclusive, FLuc counter 0.67µM, ELG1 genotox inconclusive, Rab9 prom act inconclusive (no result: SMN2 splice up)
N#C/C(=C\c1ccc(N2CCCC2)c([N+](=O)[O-])c1)c1nc2ccccc2[nH]1	NPC1 promoter act inconclusive, FLuc counter 5.36µM, Rab9 prom act inconclusive
CC(C)n1nnc(-c2ccc(OCc3ccccc3F)cc2)n1	NPC1 promoter act 2.8µM, FLuc counter 6µM, ELG1 genotox inconclusive, Rab9 prom act 1.6µM (no result: SMN2 splice up)
CC(=O)c1ccc(N2CCN(c3ncnc4onc(-c5ccc(Cl)cc5)c34)CC2)cc1	none (no result: NPC1 promoter act, ELG1 genotox, Rab9 prom act)
COc1ccc([C@]23Cc4cc(C#N)ccc4C(O2)C2=C(CC4(CCCCC4)OC2=O)O3)cc1	none (no result: SMN2 splice up, ELG1 genotox)
CCCC(=O)c1ccc(N2CCN(C(=O)OCC)CC2)c(F)c1	none
